Laboratory results as given in paper PMC5540273 (PLoS ONE, 2017).

Assays:
Conditions in all cases: concentration: 1 μM, replicates: in singlicate; n = 1
ULK2 = test system: ULK2
ULK3 = test system: ULK3
VEGFR2 = test system: T1, VEGFR2
T1 construct: gene KDR

VPS34 = test system: T2, VPS34
T2 construct: gene PIK3C3

VRK2 = test system: VRK2
WEE1 = test system: WEE1
WEE2 = test system: WEE2
WNK1 = test system: WNK1
WNK2 = test system: WNK2
WNK3 = test system: WNK3
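Further: KINOMEscan kinase panel screen.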

Structure (SMILES)	%Inh (ULK2)	%Inh (ULK3)	%Inh (VEGFR2)	%Inh (VPS34)	%Inh (VRK2)	%Inh (WEE1)	%Inh (WEE2)	%Inh (WNK1)	%Inh (WNK2)	%Inh (WNK3)
Fc1ccc(-c2ncn(CCCNCc3ccccc3)c2-c2ccncc2)cc1	19%	14%	0%	0%	13%	0%	4%	0%	0%	0%
CNc1nccc(-c2c(-c3ccc(F)cc3)ncn2C2CCN(C)CC2)n1 [SB-222903]	15%	0%	0%	0%	16%	0%	0%	0%	0%	0%
Cc1cccc(-c2nc(Nc3ccc4[nH]nnc4c3)c3ccccc3n2)n1 [GW867587]	0%	0%	0%	0%	20%	0%	0%	0%	0%	0%
COc1ccc(-c2oc3ncnc(N)c3c2-c2ccc(OC)cc2)cc1 [SB-589132]	0%	39%	16%	17%	56%	33%	0%	22%	35%	52%
FC(F)(F)c1ccc(-c2cc(-c3c[nH]nc3-c3ccccn3)ccn2)cc1 [GW599550]	0%	0%	4%	0%	0%	12%	0%	0%	7%	31%
Cn1ccc2ncnc(Oc3ccc(NC(=O)Nc4cccnc4)c(Cl)c3)c21	8%	0%	74%	0%	0%	0%	28%	0%	0%	0%
CC(C)N1CCC(n2cnc(-c3ccc(F)cc3)c2-c2ccnc(N)n2)CC1 [SB-223132]	0%	5%	0%	27%	0%	17%	0%	0%	0%	0%
Nc1nc(-c2cccnc2)c(-c2ccnc3ccccc23)s1 [GW684083]	0%	18%	0%	72%	16%	27%	11%	0%	0%	31%
CS(=O)(=O)CCNCc1ccc(-c2ccc3ncnc(Nc4ccc(OCc5ccccc5)c(Cl)c4)c3c2)o1.Cl [GW574783]	0%	0%	0%	18%	42%	12%	19%	11%	10%	29%
Clc1cccc(-c2nc(Nc3ccncc3)c3ccccc3n2)c1 [GW873004]	0%	0%	0%	48%	0%	0%	0%	0%	0%	0%
Nc1n[nH]c2nnc(-c3ccccc3)cc12 [SB-517389]	0%	10%	0%	0%	0%	21%	15%	10%	17%	5%
COc1ccc(NC(=O)Nc2ccc(C)c(-c3ccc(C(=O)Nc4ccncc4)cc3)c2)cc1 [GSK1398475]	0%	0%	0%	0%	0%	34%	11%	4%	0%	2%
COc1ccc(NC(=O)c2ccc(-c3cc(-c4nnc(C)o4)ccc3C)cc2)cc1 [GW595885]	0%	24%	0%	0%	25%	0%	2%	0%	1%	25%
COc1cc2ncnc(Nc3ccc(OCc4ccccc4Br)c(Cl)c3)c2cc1OC.Cl [GI261590]	0%	3%	0%	0%	11%	0%	0%	14%	0%	22%
CSc1ccc(NC2=C(c3ccccc3Cl)C(=O)NC2=O)cc1 [SB-342411]	0%	0%	0%	1%	0%	2%	0%	0%	3%	17%
